Consider 13 compounds from PubChem BioAssay.

Experiment [1] in a line: optical density shifts of acrAB sulA E. coli – strain DRC41, OD650, 48 h, E. coli filamentation inducer project, primary screen (AID 1152).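 Note: E. coli MC1000 strain DRC41 lacking acrAB efflux pump and sulA.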 As to conditions: higher = more signal, called active from +8 up or from −8 down.
The nature of experiment [2]: probe aLefty1 binding on compound microarray – biochemical, small-molecule microarray, 635/667 nm fluorescence, primary screen (AID 1153).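 Note: score merges spot fluorescence with signal-to-noise ratio from the scanned slide images.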 Conditions: higher = more signal.
Experiment [3] in a line: plasmodial surface anion channel blockers, osmotic lysis – cell-based, P. falciparum Indochina, OD700, 1 h, primary screen (AID 1154). As to conditions: P. falciparum Indochina infected RBC osmotic lysis, higher = more signal, called active from +8 up or from −8 down.
Experiment [4] is described as follows: plasmodial surface anion channel blockers, osmotic lysis – cell-based, P. falciparum Indochina, OD700, 2 h, primary screen (AID 1155).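 Note: lysis reports solute entry through the parasite surface anion channel PSAC.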 As to conditions: P. falciparum Indochina infected erythrocytes, higher = more signal, called active from +8 up or from −8 down.
Experiment [5] is described as follows: changes in parasitized red cell lysis, either direction – P. falciparum Indochina, OD700, 3 h, PSAC antagonist project, primary screen (AID 1156). As to conditions: P. falciparum-infected erythrocytes, osmotic lysis, higher = more signal, called active from +8 up or from −8 down.
Experiment [6] can be described thus: plasmodial surface anion channel blockers, osmotic lysis – cell-based, P. falciparum Indochina, OD700, 18 h, primary screen (AID 1157). As to conditions: P. falciparum Indochina infected erythrocytes, osmotic lysis OD700, 18 h; higher = more signal, called active from +8 up or from −8 down.
The nature of experiment [7]: S6 kinase pathway phospho-S6 level changes – cell-based, A549, cytoblot, luminescence, serum-stimulated, primary screen (AID 1158).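 Note: serum-stimulated A549 lung adenocarcinoma cells; signal is phosphorylated S6 detected by cytoblot immunostaining with HRP secondary.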 Conditions: 5 h, higher = more signal.
For experiment [8], the target named is NADPH oxidase 2 (Homo sapiens) (UniProt P04839). The experiment in a line: compounds shifting NOX2 Amplex Red fluorescence – cell-based, HEK293-NOX2, PMA-stimulated, NOX inhibitor project, primary screen (AID 1159). Note: test concentration not given here. As to conditions: 45 min, higher = more signal, called active from +8 up or from −8 down.
The target of experiment [9] is NADPH oxidase 4 (Homo sapiens) (UniProt Q9NPH5). The experiment in a line: compounds shifting NOX4 Amplex Red fluorescence – cell-based, HEK293-NOX4, tetracycline-induced, NOX inhibitor project, primary screen (AID 1160). Conditions: HEK293-NOX4, Amplex Red H2O2 fluorescence, 45 min; higher = more signal, called active from +8 up or from −8 down.
The target of experiment [10] is NADPH oxidase 5 (Homo sapiens) (UniProt Q96PH1). The experiment in a line: compounds shifting NOX5 Amplex Red fluorescence – cell-based, HEK293-NOX5, NOX inhibitor project, primary screen (AID 1161). As to conditions: HEK293-NOX5, ionomycin, 45 min, higher = more signal.

The structures appear in SMILES notation. Activity calls are given as the source filed them.

Sequence of NADPH oxidase 2 (Homo sapiens) (P04839 whole entry, looked up): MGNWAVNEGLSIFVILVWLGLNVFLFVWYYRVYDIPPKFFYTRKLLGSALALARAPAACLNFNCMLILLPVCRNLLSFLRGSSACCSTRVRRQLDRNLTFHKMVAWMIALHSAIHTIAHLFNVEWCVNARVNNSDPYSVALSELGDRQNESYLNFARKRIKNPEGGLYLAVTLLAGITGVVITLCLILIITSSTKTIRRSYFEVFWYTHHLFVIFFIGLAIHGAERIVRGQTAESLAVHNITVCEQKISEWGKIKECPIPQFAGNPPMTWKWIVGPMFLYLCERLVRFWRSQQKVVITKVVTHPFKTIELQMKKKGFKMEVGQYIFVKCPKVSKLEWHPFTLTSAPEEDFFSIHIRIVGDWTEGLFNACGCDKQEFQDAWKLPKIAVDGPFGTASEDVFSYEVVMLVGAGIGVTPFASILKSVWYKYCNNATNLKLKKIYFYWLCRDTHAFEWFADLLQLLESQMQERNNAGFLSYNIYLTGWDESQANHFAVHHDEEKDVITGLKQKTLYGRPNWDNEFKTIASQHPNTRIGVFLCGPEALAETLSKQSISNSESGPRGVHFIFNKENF
Sequence of NADPH oxidase 5 (Homo sapiens) (Q96PH1 whole entry, looked up): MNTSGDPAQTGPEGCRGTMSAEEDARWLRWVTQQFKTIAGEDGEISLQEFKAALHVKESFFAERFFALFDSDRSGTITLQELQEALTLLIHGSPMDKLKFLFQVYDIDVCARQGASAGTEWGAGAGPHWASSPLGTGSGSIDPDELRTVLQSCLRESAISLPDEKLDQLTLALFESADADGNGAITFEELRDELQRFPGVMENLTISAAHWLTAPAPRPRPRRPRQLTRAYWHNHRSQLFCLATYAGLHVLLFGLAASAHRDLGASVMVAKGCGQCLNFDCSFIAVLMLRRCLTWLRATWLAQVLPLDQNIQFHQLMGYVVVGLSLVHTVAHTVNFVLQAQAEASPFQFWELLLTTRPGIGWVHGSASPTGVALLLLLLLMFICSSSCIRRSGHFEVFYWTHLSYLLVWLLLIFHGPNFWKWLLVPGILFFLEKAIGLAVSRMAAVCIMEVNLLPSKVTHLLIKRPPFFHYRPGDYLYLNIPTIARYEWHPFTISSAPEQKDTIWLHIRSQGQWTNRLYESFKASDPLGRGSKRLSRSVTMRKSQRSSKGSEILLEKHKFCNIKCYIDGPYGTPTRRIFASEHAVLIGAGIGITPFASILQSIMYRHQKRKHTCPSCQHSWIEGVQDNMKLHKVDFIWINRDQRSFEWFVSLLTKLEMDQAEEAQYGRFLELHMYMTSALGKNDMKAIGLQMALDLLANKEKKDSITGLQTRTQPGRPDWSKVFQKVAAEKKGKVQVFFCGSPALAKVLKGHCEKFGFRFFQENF
Sequence of NADPH oxidase 4 (Homo sapiens) (Q9NPH5 whole entry, looked up): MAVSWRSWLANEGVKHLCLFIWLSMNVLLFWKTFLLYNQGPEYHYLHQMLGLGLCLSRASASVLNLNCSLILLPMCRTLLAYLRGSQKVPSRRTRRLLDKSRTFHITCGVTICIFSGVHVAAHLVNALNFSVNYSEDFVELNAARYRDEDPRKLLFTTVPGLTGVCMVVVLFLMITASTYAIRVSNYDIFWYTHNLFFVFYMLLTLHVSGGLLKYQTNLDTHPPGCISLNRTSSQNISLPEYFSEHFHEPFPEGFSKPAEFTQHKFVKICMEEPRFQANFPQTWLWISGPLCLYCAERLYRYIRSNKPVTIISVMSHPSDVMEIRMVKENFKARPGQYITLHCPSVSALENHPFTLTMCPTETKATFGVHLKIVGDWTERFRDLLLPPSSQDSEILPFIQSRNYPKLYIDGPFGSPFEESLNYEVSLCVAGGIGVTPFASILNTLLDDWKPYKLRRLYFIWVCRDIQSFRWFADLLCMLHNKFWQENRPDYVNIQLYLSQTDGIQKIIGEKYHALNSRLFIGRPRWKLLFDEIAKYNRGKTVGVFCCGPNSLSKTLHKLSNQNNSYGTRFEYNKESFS

Take `COCCn1c(C(=O)N2CCCC2)cc2c1C[C@H]1CN(C(=O)c3ccccc3)[C@@](Cc3ccc(F)cc3)(C(=O)OC)[C@@H]21`: the z-score in experiment [1] is -1.33 (inactive); in experiment [3], 1.15 (inactive); in [4], 0.137 (inactive); in experiment [5] it was 2.62 (inactive); in experiment [6], 0.642 (inactive); in [7], -0.0267. The z-score in experiment [8] is 0.236 (inactive); in [9], 0.191 (inactive); in experiment [10], -4.43. In [2], this compound came in with a composite z-score of 0.237.

For `COc1ccc([Si](C)(C)[C@H]2[C@H](CCO)O[C@@]3(C(=O)N(C)c4c(Br)cc(C)cc43)[C@@H]2C)cc1`, the z-score is -1.28 (inactive) in [1]; 7.79 (inactive) in experiment [3]; 1.8 (inactive) in experiment [4]; -2.17 (inactive) in experiment [5]; 0.987 (inactive) in experiment [6]; 0.0508 in experiment [7]. For the same compound, the z-score was -1.41 (inactive) in experiment [8], -1.15 (inactive) in experiment [9] and -0.777 in experiment [10]. This compound came in with a composite z-score in experiment [2] of 0.0486.

On to `CC(C)(C)OC(=O)CC[C@@]1(C(N)=O)N=C(c2ccc(OCCCO)cc2)O[C@@H]1c1ccccc1`, for which the z-score in experiment [1] is -0.795 (inactive); in [3], 5.46 (inactive); in [4], 0.431 (inactive); in experiment [5], 0.726 (inactive); in experiment [6], 0.299 (inactive); in experiment [7], -0.0683. Besides, the z-score in experiment [8] was -0.414 (inactive); in experiment [9] it was 0.492 (inactive); in experiment [10], -0.0961. This compound had a composite z-score in experiment [2] of 0.345.

As to `Cc1ccc(C(C)CC(O)C2C=CC3C(=O)N(c4ccccc4)C(=O)C3N2Nc2ccc([N+](=O)[O-])cc2)o1` (stereo not given), the z-score is -0.571 (inactive) in experiment [1]; 9.35 (active) in experiment [3]; 2.22 (inactive) in experiment [4]; 0.0777 (inactive) in experiment [5]; 1.49 (inactive) in [6]; -0.359 in experiment [7]. The z-score in [8] was 0.414 (inactive); in experiment [9], -0.521 (inactive); in experiment [10] it was -1.27. For the same compound, in experiment [2], the composite z-score amounted to 0.218.

With `COc1ccc(CCNC(=O)[C@@]2(Sc3ccc(C)cc3)CC(=O)N(C3CCCCC3)[C@@H]2c2ccc(CO)cc2I)cc1`, the z-score was -0.0948 (inactive) in [1]; 2.91 (inactive) in [3]; 0.547 (inactive) in experiment [4]; -0.325 (inactive) in [5]; 0.252 (inactive) in experiment [6]; -0.012 in [7]. Also, the figures for the z-score in [8], in experiment [9] and in [10] were 0.573 (inactive), 0.672 (inactive) and 2.1, respectively. The compound also yielded a composite z-score in [2] of 0.0889.

On to `N#Cc1ccc(NN2C(C(O)c3c(F)cccc3Cl)C=CC3C(=O)N(c4ccccc4)C(=O)C32)cc1` (stereo not given), for which the z-score is -0.857 (inactive) in experiment [1]; 22 (active) in [3]; 5.46 (inactive) in experiment [4]; 1.21 (inactive) in [5]; 1.51 (inactive) in experiment [6]; -1.17 in experiment [7]. Also, the z-score is -1.1 (inactive) in experiment [8], -3.86 (inactive) in experiment [9] and -2.98 in [10]. Also, the composite z-score in experiment [2] was 0.192.

On to `CCOC(=O)[C@H]1CC=C2CC1C(=O)N1CCC[C@@H]1[C@@H]2O[Si](C)(C)C(C)(C)C` (stereo not given in full), for which the z-score in experiment [1] was -0.94 (inactive); in experiment [3], 2.09 (inactive); in experiment [4], 0.493 (inactive); in experiment [5] it was -0.42 (inactive); in [6], 0.378 (inactive); in experiment [7], -0.409. Moreover, the results for the z-score in experiment [8], in experiment [9] and in experiment [10] were 0.461 (inactive), -0.625 (inactive) and -3.9, respectively. The compound further had a composite z-score in [2] of -0.471.

Consider `CCOC(=O)C[C@H]1[C@H](OC(=O)c2ccc(C(=O)c3ccccc3)cc2)[C@@H](NC(=O)c2ccc(-c3ccccc3)cc2)c2cc(OCCCO)ccc2N1C(=O)c1ccccc1`, for which the z-score was -0.948 (inactive) in experiment [1]; 0.358 (inactive) in experiment [3]; 0.135 (inactive) in [4]; -0.559 (inactive) in [5]; -0.16 (inactive) in experiment [6]; 0.0156 in [7]. The z-score in experiment [8] is 0.788 (inactive); in experiment [9], 0.379 (inactive); in [10] it was 0.551. Besides, the composite z-score in experiment [2] was -0.199.

Regarding `Cc1ccc(S[C@]2(C(=O)NCCN3CCOCC3)CC(=O)N(Cc3ccccc3)[C@@H]2c2ccc(CO)cc2I)cc1`, the z-score in experiment [1] was 0.434 (inactive); in experiment [3], 8.54 (active); in experiment [4], 0.37 (inactive); in experiment [5], 1.13 (inactive); in [6], -1.19 (inactive); in [7] it was 2.42. For the same compound, the z-score was 1.99 (inactive) in experiment [8], -2.89 (inactive) in [9] and 0.422 in experiment [10]. For the same compound, in experiment [2], the composite z-score is 0.0752.

For the compound `COCCOC(=O)N1C(=O)[C@@]2(c3cc(C#CC4=CCCCC4)ccc31)[C@H](C(N)=O)[C@H]1C(=O)O[C@H](c3ccccc3)[C@H](c3ccccc3)N1[C@@H]2c1ccc(OCCO)cc1`, the z-score in experiment [1] was 0.102 (inactive); in [3], 6.77 (inactive); in [4] it was 3.03 (inactive); in experiment [5] it was 2.5 (inactive); in experiment [6] it was 1.96 (inactive); in experiment [7] it was 0.375. Further, the z-score was 1.54 (inactive) in experiment [8], 1.41 (inactive) in experiment [9] and 1.96 in experiment [10]. In addition, in experiment [2], the composite z-score was -0.273.

For the compound `CCOC(=O)C1=CCC(c2ccccc2)N(S(=O)(=O)CC[Si](C)(C)C)C1` (stereo not given), the z-score in [1] was -0.348 (inactive); in [3] it was 2.49 (inactive); in experiment [4], 0.767 (inactive); in [5], -0.0704 (inactive); in experiment [6] it was 0.561 (inactive); in [7], -0.215. The z-score in experiment [8] is 0.183 (inactive); in experiment [9], 0.976 (inactive); in [10] it was -0.179. Further, the composite z-score in [2] is -0.147.

Regarding `O=C1O[C@H](c2ccccc2)[C@H](c2ccccc2)N2[C@H]1[C@@H](C(=O)NC[C@H](O)c1ccccc1)[C@]1(C(=O)Nc3ccccc31)[C@H]2c1ccc(OCCO)cc1`, the z-score was -1.26 (inactive) in [1]; 4.2 (inactive) in [3]; 1.36 (inactive) in [4]; 0.179 (inactive) in [5]; 1.47 (inactive) in experiment [6]; 0.0578 in [7]. Further, the results for the z-score in [8], in experiment [9] and in experiment [10] were 1.55 (inactive), 1.02 (inactive) and 1.34, respectively. The compound also had a composite z-score in experiment [2] of 0.159.

Regarding `O=C1O[C@@H](c2ccccc2)[C@@H](c2ccccc2)N2[C@@H](c3ccc(OCCO)cc3)[C@]3(C(=O)Nc4ccccc43)[C@@H](C(=O)NC[C@H](O)c3ccccc3)[C@H]12`, the z-score in experiment [1] was -0.29 (inactive); in experiment [3], 6.58 (inactive); in experiment [4], 1.85 (inactive); in experiment [5], 0.539 (inactive); in [6], 0.779 (inactive); in experiment [7], -0.29. Moreover, the z-score in experiment [8] was 1.62 (inactive); in experiment [9], 0.918 (inactive); in [10], 0.81. The same compound registered a composite z-score in experiment [2] of -0.0491.
